How the values were obtained:
Experiment in all cases: SPOT peptide array binding signal intensity (averaged, normalized) (arbitrary units (background-subtracted, floor 0; scale differs between SH3 domains)); higher = stronger binding of the SH3 domain to the peptide
AgAbp1 = biological target: AgAbp1
In short: (§1)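 Detection of bound protein relied on anti-GST antibody, an HRP anti-mouse secondary and luminol, with imaging and quantification in Genespotter. The bound protein was GST-fused SH3 domains from four yeast species, incubated at 10 μg/ml overnight at 4°C in TBS-based blocking buffer on cellulose membranes carrying synthetic 15-mer peptides with cysteines replaced by serines. Binding signal is normalized, background-subtracted spot intensity averaged over replicates, in arbitrary units that differ between domains.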

AgBbc1 = biological target: AgBbc1
In short: as §1

AgBem1-D1 = biological target: AgBem1-D1
In short: as §1

AgBzz1-D1 = biological target: AgBzz1-D1
In short: as §1

AgBzz1-D2 = biological target: AgBzz1-D2
In short: as §1

AgCyk3 = biological target: AgCyk3
In short: as §1

AgFus1 = biological target: AgFus1
In short: as §1

AgHof1 = biological target: AgHof1
In short: as §1

AgHse1 = biological target: AgHse1
In short: as §1

AgLsb1 = biological target: AgLsb1
In short: as §1

AgLsb4 = biological target: AgLsb4
In short: as §1

AgMyo5 = biological target: AgMyo5
In short: as §1

AgNbp2 = biological target: AgNbp2
In short: as §1

AgRvs167 = biological target: AgRvs167
In short: as §1

AgSho1 = biological target: AgSho1
In short: as §1

AgSla1-D1-D2 = biological target: AgSla1-D1-D2
In short: as §1

AgSla1-D3 = biological target: AgSla1-D3
In short: as §1

CaAbp1-D1 = biological target: CaAbp1-D1
In short: as §1

CaAbp1-D2 = biological target: CaAbp1-D2
In short: as §1

CaBbc1 = biological target: CaBbc1
In short: as §1

CaBem1-D1 = biological target: CaBem1-D1
In short: as §1

CaBzz1-D1 = biological target: CaBzz1-D1
In short: as §1

CaBzz1-D2 = biological target: CaBzz1-D2
In short: as §1

CaCyk3 = biological target: CaCyk3
In short: as §1

CaFus1 = biological target: CaFus1
In short: as §1

CaHof1 = biological target: CaHof1
In short: as §1

CaHse1 = biological target: CaHse1
In short: as §1

CaLsb1 = biological target: CaLsb1
In short: as §1

CaLsb4 = biological target: CaLsb4
In short: as §1

CaMyo5 = biological target: CaMyo5
In short: as §1

CaNbp2 = biological target: CaNbp2
In short: as §1

CaRvs167 = biological target: CaRvs167
In short: as §1

CaRvs167-3 = biological target: CaRvs167-3
In short: as §1

CaSho1 = biological target: CaSho1
In short: as §1

CaSla1-D1-D2 = biological target: CaSla1-D1-D2
In short: as §1

CaSla1-D3 = biological target: CaSla1-D3
In short: as §1

ScAbp1 = biological target: ScAbp1
In short: as §1

ScBbc1 = biological target: ScBbc1
In short: as §1

ScBem1-D1 = biological target: ScBem1-D1
In short: as §1

ScBzz1-D1 = biological target: ScBzz1-D1
In short: as §1

ScBzz1-D2 = biological target: ScBzz1-D2
In short: as §1

ScCyk3 = biological target: ScCyk3
In short: as §1

ScFus1 = biological target: ScFus1
In short: as §1

ScHof1 = biological target: ScHof1
In short: as §1

ScHse1 = biological target: ScHse1
In short: as §1

ScLsb1 = biological target: ScLsb1
In short: as §1

ScLsb2 = biological target: ScLsb2
In short: as §1

ScLsb3 = biological target: ScLsb3
In short: as §1

ScLsb4 = biological target: ScLsb4
In short: as §1

ScMyo3 = biological target: ScMyo3
In short: as §1

ScMyo5 = biological target: ScMyo5
In short: as §1

ScNbp2 = biological target: ScNbp2
In short: as §1

ScPex13 = biological target: ScPex13
In short: as §1

ScRvs167 = biological target: ScRvs167
In short: as §1

ScSho1 = biological target: ScSho1
In short: as §1

ScSla1-D1-D2 = biological target: ScSla1-D1-D2
In short: as §1

ScSla1-D3 = biological target: ScSla1-D3
In short: as §1

SpAbp1-D1 = biological target: SpAbp1-D1
In short: as §1

SpBbc1 = biological target: SpBbc1
In short: as §1

SpBzz1-D1 = biological target: SpBzz1-D1
In short: as §1

SpBzz1-D2 = biological target: SpBzz1-D2
In short: as §1

SpCyk3 = biological target: SpCyk3
In short: as §1

SpHof1 = biological target: SpHof1
In short: as §1

SpHof1-2 = biological target: SpHof1-2
In short: as §1

SpHof1-3 = biological target: SpHof1-3
In short: as §1

SpHse1 = biological target: SpHse1
In short: as §1

SpLsb1 = biological target: SpLsb1
In short: as §1

SpLsb4 = biological target: SpLsb4
In short: as §1

SpMyo1 = biological target: SpMyo1
In short: as §1

SpNbp2 = biological target: SpNbp2
In short: as §1

SpPex13 = biological target: SpPex13
In short: as §1

SpRvs167 = biological target: SpRvs167
In short: as §1

SpSla1-D1-D2 = biological target: SpSla1-D1-D2
In short: as §1

SpSla1-D3 = biological target: SpSla1-D3
In short: as §1

For VPKEPAPAPPPEPDM, the “SPOT peptide array binding signal intensity” value (AgAbp1) was ≤ 0, the “SPOT peptide array binding signal intensity” value (AgBbc1) was 0.5 and the “SPOT peptide array binding signal intensity” value (AgBem1-D1) was ≤ 0. The “SPOT peptide array binding signal intensity” value (AgBzz1-D1) was ≤ 0, the “SPOT peptide array binding signal intensity” value (AgBzz1-D2) was 7 and the “SPOT peptide array binding signal intensity” value (AgCyk3) was ≤ 0. For the same binder, the “SPOT peptide array binding signal intensity” value (AgFus1) was 4.75, the “SPOT peptide array binding signal intensity” value (AgHof1) was 3.88 and the “SPOT peptide array binding signal intensity” value (AgHse1) was 8. For the same binder, the “SPOT peptide array binding signal intensity” value (AgLsb1) was ≤ 0, the “SPOT peptide array binding signal intensity” value (AgLsb4) was ≤ 0 and the “SPOT peptide array binding signal intensity” value (AgMyo5) was 520. For the same binder, the “SPOT peptide array binding signal intensity” value (AgNbp2) was 12, the “SPOT peptide array binding signal intensity” value (AgRvs167) was 0.167 and the “SPOT peptide array binding signal intensity” value (AgSho1) was 3.75. For the same binder, the “SPOT peptide array binding signal intensity” value (AgSla1-D1-D2) was ≤ 0, the “SPOT peptide array binding signal intensity” value (AgSla1-D3) was 0.75 and the “SPOT peptide array binding signal intensity” value (CaAbp1-D1) was ≤ 0. The “SPOT peptide array binding signal intensity” value (CaAbp1-D2) was ≤ 0, the “SPOT peptide array binding signal intensity” value (CaBbc1) was ≤ 0 and the “SPOT peptide array binding signal intensity” value (CaBem1-D1) was 1.5. The “SPOT peptide array binding signal intensity” value (CaBzz1-D1) was 42.8, the “SPOT peptide array binding signal intensity” value (CaBzz1-D2) was 2.75 and the “SPOT peptide array binding signal intensity” value (CaCyk3) was ≤ 0. For the same binder, the “SPOT peptide array binding signal intensity” value (CaFus1) was 39, the “SPOT peptide array binding signal intensity” value (CaHof1) was ≤ 0 and the “SPOT peptide array binding signal intensity” value (CaHse1) was 2.12. The “SPOT peptide array binding signal intensity” value (CaLsb1) was ≤ 0, the “SPOT peptide array binding signal intensity” value (CaLsb4) was ≤ 0 and the “SPOT peptide array binding signal intensity” value (CaMyo5) was 180.

MPAPPPPPPPPPGAF was tested, and the “SPOT peptide array binding signal intensity” value (AgAbp1) was ≤ 0, the “SPOT peptide array binding signal intensity” value (AgBbc1) was 3.81e-06 and the “SPOT peptide array binding signal intensity” value (AgBem1-D1) was ≤ 0. For the same binder, the “SPOT peptide array binding signal intensity” value (AgBzz1-D1) was ≤ 0, the “SPOT peptide array binding signal intensity” value (AgBzz1-D2) was 19.5 and the “SPOT peptide array binding signal intensity” value (AgCyk3) was ≤ 0. For the same binder, the “SPOT peptide array binding signal intensity” value (AgFus1) was ≤ 0, the “SPOT peptide array binding signal intensity” value (AgHof1) was 51.2 and the “SPOT peptide array binding signal intensity” value (AgHse1) was ≤ 0. The “SPOT peptide array binding signal intensity” value (AgLsb1) was ≤ 0, the “SPOT peptide array binding signal intensity” value (AgLsb4) was ≤ 0 and the “SPOT peptide array binding signal intensity” value (AgMyo5) was 822. The “SPOT peptide array binding signal intensity” value (AgNbp2) was ≤ 0, the “SPOT peptide array binding signal intensity” value (AgRvs167) was ≤ 0 and the “SPOT peptide array binding signal intensity” value (AgSho1) was ≤ 0. The “SPOT peptide array binding signal intensity” value (AgSla1-D1-D2) was ≤ 0, the “SPOT peptide array binding signal intensity” value (AgSla1-D3) was 0.5 and the “SPOT peptide array binding signal intensity” value (CaAbp1-D1) was 18.5. For the same binder, the “SPOT peptide array binding signal intensity” value (CaAbp1-D2) was ≤ 0, the “SPOT peptide array binding signal intensity” value (CaBbc1) was 0.25 and the “SPOT peptide array binding signal intensity” value (CaBem1-D1) was 40. The “SPOT peptide array binding signal intensity” value (CaBzz1-D1) was 970, the “SPOT peptide array binding signal intensity” value (CaBzz1-D2) was 69.1 and the “SPOT peptide array binding signal intensity” value (CaCyk3) was ≤ 0. The “SPOT peptide array binding signal intensity” value (CaFus1) was 33, the “SPOT peptide array binding signal intensity” value (CaHof1) was ≤ 0 and the “SPOT peptide array binding signal intensity” value (CaHse1) was 4.62. The “SPOT peptide array binding signal intensity” value (CaLsb1) was ≤ 0, the “SPOT peptide array binding signal intensity” value (CaLsb4) was ≤ 0 and the “SPOT peptide array binding signal intensity” value (CaMyo5) was 66. For the same binder, the “SPOT peptide array binding signal intensity” value (CaNbp2) was 29, the “SPOT peptide array binding signal intensity” value (CaRvs167) was ≤ 0 and the “SPOT peptide array binding signal intensity” value (CaRvs167-3) was 2.75. The “SPOT peptide array binding signal intensity” value (CaSho1) was 13.8, the “SPOT peptide array binding signal intensity” value (CaSla1-D1-D2) was ≤ 0 and the “SPOT peptide array binding signal intensity” value (CaSla1-D3) was ≤ 0. The “SPOT peptide array binding signal intensity” value (ScAbp1) was ≤ 0, the “SPOT peptide array binding signal intensity” value (ScBbc1) was ≤ 0 and the “SPOT peptide array binding signal intensity” value (ScBem1-D1) was ≤ 0. For the same binder, the “SPOT peptide array binding signal intensity” value (ScBzz1-D1) was 27.5, the “SPOT peptide array binding signal intensity” value (ScBzz1-D2) was ≤ 0 and the “SPOT peptide array binding signal intensity” value (ScCyk3) was ≤ 0. For the same binder, the “SPOT peptide array binding signal intensity” value (ScFus1) was ≤ 0, the “SPOT peptide array binding signal intensity” value (ScHof1) was ≤ 0 and the “SPOT peptide array binding signal intensity” value (ScHse1) was 4.25. The “SPOT peptide array binding signal intensity” value (ScLsb1) was ≤ 0, the “SPOT peptide array binding signal intensity” value (ScLsb2) was ≤ 0 and the “SPOT peptide array binding signal intensity” value (ScLsb3) was ≤ 0. For the same binder, the “SPOT peptide array binding signal intensity” value (ScLsb4) was ≤ 0, the “SPOT peptide array binding signal intensity” value (ScMyo3) was 1010 and the “SPOT peptide array binding signal intensity” value (ScMyo5) was 634. The “SPOT peptide array binding signal intensity” value (ScNbp2) was ≤ 0, the “SPOT peptide array binding signal intensity” value (ScPex13) was 71.9 and the “SPOT peptide array binding signal intensity” value (ScRvs167) was ≤ 0. For the same binder, the “SPOT peptide array binding signal intensity” value (ScSho1) was 5.75, the “SPOT peptide array binding signal intensity” value (ScSla1-D1-D2) was ≤ 0 and the “SPOT peptide array binding signal intensity” value (ScSla1-D3) was 0.125. The “SPOT peptide array binding signal intensity” value (SpAbp1-D1) was 7, the “SPOT peptide array binding signal intensity” value (SpBbc1) was ≤ 0 and the “SPOT peptide array binding signal intensity” value (SpBzz1-D1) was 1360. For the same binder, the “SPOT peptide array binding signal intensity” value (SpBzz1-D2) was 5.62, the “SPOT peptide array binding signal intensity” value (SpCyk3) was ≤ 0 and the “SPOT peptide array binding signal intensity” value (SpHof1) was 0.5. For the same binder, the “SPOT peptide array binding signal intensity” value (SpHof1-2) was 7.75, the “SPOT peptide array binding signal intensity” value (SpHof1-3) was 4.25 and the “SPOT peptide array binding signal intensity” value (SpHse1) was 17.5. For the same binder, the “SPOT peptide array binding signal intensity” value (SpLsb1) was ≤ 0, the “SPOT peptide array binding signal intensity” value (SpLsb4) was ≤ 0 and the “SPOT peptide array binding signal intensity” value (SpMyo1) was 521. For the same binder, the “SPOT peptide array binding signal intensity” value (SpNbp2) was ≤ 0, the “SPOT peptide array binding signal intensity” value (SpPex13) was ≤ 0 and the “SPOT peptide array binding signal intensity” value (SpRvs167) was 43.4. For the same binder, the “SPOT peptide array binding signal intensity” value (SpSla1-D1-D2) was ≤ 0 and the “SPOT peptide array binding signal intensity” value (SpSla1-D3) was ≤ 0.
